The results in this text go back to PubChem BioAssay (Tox21).

Assay [1] can be described thus: Caspase-3/7 induction in HepG2 cells by small molecules, qHTS assay (AID 1346978). Note: nearly all actives have a fitted effect of over 15% in size. Put shortly: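 Wild-type HepG2 cells (2,000/well) were settled 5 h at 37 C, 5% CO2, then exposed to compounds in DMSO for 17 h. Caspase-3/7 activity was read by luminescence 30 min after adding Caspase-Glo 3/7 reagent at room temperature.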
(In general: qHTS replaces the single test concentration by a dilution series.)

Assay [2] in a line: Caspase-3/7 induction in CHO-K1 cells by small molecules, qHTS cell viability counter screen (AID 1346979). Note: nearly all actives have a fitted effect of over 35% in size. The gist of the method: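 Cytotoxicity counter screen run in parallel with the caspase-3/7 assay: CHO-K1 cells, 16hr compound treatment at 37C, then CellTiter-Fluor for 1hr before fluorescence reading.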
Assay [3] can be described thus: Caspase-3/7 induction in CHO-K1 cells by small molecules, qHTS assay (AID 1346980). Note: nearly all actives have a fitted effect of over 15% in size. The gist of the method:
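Wild-type cells were seeded at 1,500 per well and settled 5 hr at 37 C, 5% CO2, then exposed to DMSO-dissolved compounds for 17 hr. Caspase-Glo 3/7 reagent was added, and luminescence was read after 30min at room temperature.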

A short description of assay [4]: Caspase-3/7 induction in HepG2 cells by small molecules, qHTS cell viability counter screen (AID 1346981). Note: series mostly up to about 92 µM; nearly all actives have a fitted effect of over 30% in size. Put shortly: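 Cell viability is measured as a cytotoxicity counter screen alongside the Caspase-Glo 3/7 readout in identical wells. Wild-type HepG2 cells are treated with test compounds for 16 hr at 37 C before CellTiter-Fluor addition and a 1-hr incubation.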

The target of assay [5] is Nuclear receptor subfamily 1 group I member 2 (Homo sapiens) (UniProt O75469). Description: Human pregnane X receptor (PXR) small molecule agonists, qHTS assay (AID 1346982). Note: nearly all actives have a fitted effect of over 35% in size. Put shortly:
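Cells: HepG2 stably carrying PXR-Luc. Medium held 5% charcoal-stripped FBS. Compounds in DMSO added after 5 hr plating, incubated 24 hr, then luminescence quantified with ONE-Glo.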

Assay [6] concerns the target Nuclear receptor subfamily 1 group I member 2 (Rattus norvegicus) (UniProt Q9R1A7). Description: Rat pregnane X receptor (rPXR) activation by small molecules, qHTS assay (AID 1346983). Note: nearly all actives have a fitted effect of over 20% in size. Conditions: rPXR luciferase reporter cells, One-Glo luminescence, 24 h; max activation: hits give high values. Put shortly:
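Cell-based rPXR luciferase reporter assay, 2,000 cells per well, rested 5hr at 37 C before compound addition in DMSO, then 24 hr at 37 C. One-Glo reagent was added and luminescence read after 30 min at room temperature.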

For assay [7], the target named is Nuclear receptor subfamily 1 group I member 2 (Homo sapiens) (UniProt O75469). Description: CYP3A4 induction through human pregnane X receptor (PXR) by small molecules, qHTS assay (AID 1346984). Note: nearly all actives have a fitted effect of over 40% in size. Note: potency is the fitted concentration of half-maximal effect. The gist of the method:
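Quantitative HTS in DPX-2 cells, i.e. HepG2 transfected with PXR response element and CYP3A4-promoter luciferase. Compounds in DMSO incubated 24hr at 37C; then P450-Glo CYP3A4 substrate, 3uM final, 3hr; One-Glo luminescence.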

Assay [8] shares this target. Description: Human pregnane X receptor (PXR) activation by small molecules, qHTS assay (AID 1346985). Note: nearly all actives have a fitted effect of over 40% in size. Put shortly: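 DPX-2 cells (HepG2 co-transfected with a PXR response element and a CYP3A4-promoter luciferase construct) were seeded at 2,000 per well, rested 5 hr at 37C, then exposed to DMSO-dissolved compounds for 24 hr. Activation was read as luciferase luminescence.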

Assay [9] concerns the target Cytochrome P450 2C19 (Homo sapiens) (UniProt P33261). Description: Cytochrome P450 Family 2 Subfamily C Member 19 (CYP2C19) small molecule antagonists: luciferase reporter qHTS assay (AID 1671197). Note: nearly all actives have a fitted effect of over 65% in size. Note: potency is the fitted concentration of half-maximal effect. The gist of the method:
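P450-Glo CYP2C19 screening system; proluciferin substrate; DMSO compound stocks; 10 min RT preincubation; NADPH regeneration, 1 h at 37C; luciferin detection reagent, 20 min RT; luminescence as RLU.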
Background: Reporter assays use an easily measured gene product as a stand-in for the process of interest.

Assay [10] has as its target Cytochrome P450 2C9 (Homo sapiens) (UniProt P11712). Description: Cytochrome P450 Family 2 Subfamily C Member 9 (CYP2C9) small molecule antagonists: luciferase reporter qHTS assay (AID 1671198). Note: series mostly up to about 120 µM; nearly all actives have a fitted effect of over 50% in size. The gist of the method:
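CYP2C9 activity was measured with a P450-Glo proluciferin substrate. Enzyme–substrate mix was held with compound for 10 min at room temperature, then NADPH regeneration solution was added for 1 h at 37C. Luciferin product was read as luminescence.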

For assay [11], the target named is Cytochrome P450 1A2 (Homo sapiens) (UniProt P05177). Description: Cytochrome P450 Family 1 Subfamily A Member 2 (CYP1A2) small molecule antagonists: luciferase reporter qHTS assay (AID 1671199). Note: series mostly up to about 120 µM; nearly all actives have a fitted effect of over 50% in size. Put shortly: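 Compounds were incubated with CYP1A2 and a luminogenic proluciferin substrate for 10 min at room temperature before the reaction was started with NADPH regeneration solution. After 1 h, detection reagent was added and light output, proportional to CYP activity, was recorded.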
Sequence of Cytochrome P450 1A2 (Homo sapiens) (P05177 whole entry, looked up): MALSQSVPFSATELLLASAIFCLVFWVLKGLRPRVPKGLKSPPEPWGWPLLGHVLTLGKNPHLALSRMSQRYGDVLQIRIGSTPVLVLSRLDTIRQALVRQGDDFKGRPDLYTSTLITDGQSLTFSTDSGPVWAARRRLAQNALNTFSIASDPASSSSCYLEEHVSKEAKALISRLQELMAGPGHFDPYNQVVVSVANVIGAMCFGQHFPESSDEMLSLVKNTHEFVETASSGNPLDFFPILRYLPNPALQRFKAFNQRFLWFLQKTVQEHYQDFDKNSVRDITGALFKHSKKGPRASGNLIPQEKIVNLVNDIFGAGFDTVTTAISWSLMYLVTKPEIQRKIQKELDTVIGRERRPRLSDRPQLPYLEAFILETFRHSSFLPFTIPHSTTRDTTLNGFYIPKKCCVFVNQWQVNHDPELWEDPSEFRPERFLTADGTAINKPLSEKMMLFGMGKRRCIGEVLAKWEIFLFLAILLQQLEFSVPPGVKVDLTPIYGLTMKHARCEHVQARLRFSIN

The target in assay [12] is Cytochrome P450 3A4 (Homo sapiens) (UniProt P08684). Description: Cytochrome P450 Family 3 Subfamily A Member 4 (CYP3A4) small molecule antagonists: luciferase reporter qHTS assay (AID 1671201). Note: series mostly up to about 120 µM; nearly all actives have a fitted effect of over 50% in size. The gist of the method: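 qHTS, 1536-well. CYP3A4 + proluciferin substrate, cpd 10 min RT → NADPH regen 1 h RT → detection reagent 20 min → luminescence (RLU). Ketoconazole positive control.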
Sequence of Cytochrome P450 3A4 (Homo sapiens) (P08684 whole entry, looked up): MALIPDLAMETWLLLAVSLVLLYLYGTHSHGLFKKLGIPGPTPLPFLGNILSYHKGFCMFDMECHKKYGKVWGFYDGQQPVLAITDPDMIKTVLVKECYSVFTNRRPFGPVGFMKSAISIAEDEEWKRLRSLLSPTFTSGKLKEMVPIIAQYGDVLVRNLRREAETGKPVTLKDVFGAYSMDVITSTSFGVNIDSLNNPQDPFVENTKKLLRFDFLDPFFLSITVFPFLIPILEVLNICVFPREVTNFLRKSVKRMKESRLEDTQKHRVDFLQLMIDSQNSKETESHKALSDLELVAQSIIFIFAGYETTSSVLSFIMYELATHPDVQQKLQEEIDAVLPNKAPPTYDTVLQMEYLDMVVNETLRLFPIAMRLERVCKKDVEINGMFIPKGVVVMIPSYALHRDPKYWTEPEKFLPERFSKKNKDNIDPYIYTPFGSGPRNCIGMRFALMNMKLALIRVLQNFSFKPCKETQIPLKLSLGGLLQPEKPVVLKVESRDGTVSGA

Assay [13] concerns the target Voltage-gated inwardly rectifying potassium channel KCNH2 (Homo sapiens) (UniProt Q12809). Description: Human Ether-a-go-go-Related Gene (hERG) channel small molecule antagonists: fluorescence cell-based qHTS assay (AID 1671200).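 Note: hERG-expressing U2OS cells given a thallium stimulus after FluxOR II dye loading; series mostly up to about 77 µM; nearly all actives have a fitted effect of over 50% in size.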 Put shortly:
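Fluorescence at 540 nm emission (480 nm excitation) was recorded kinetically for 2 min at 1-second intervals once the thallium-containing stimulus reached cells previously loaded with FluxOR II dye.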

The target of assay [14] is Cytochrome P450 2D6 (Homo sapiens) (UniProt P10635). Description: Cytochrome P450 Family 2 Subfamily D Member 6 (CYP2D6) small molecule antagonists: luciferase reporter qHTS assay (AID 1671196). The gist of the method:
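Enzyme and proluciferin substrate were first combined with test chemical for 10 min at room temperature. Adding NADPH regeneration solution started a 1 h reaction, stopped with luciferin detection reagent and read by luminescence 20 min later.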

Values joined by “and” are separate entries in the source; they are usually repeats but may differ in a detail not shown here. Equal values may be shown once. Unmarked numbers belong to inactive results. Inconclusive results are not listed. Active and inactive are the calls of the source. Calls come from the whole dose curve; as a rule, active = well fitted curve in the direction sought with a large enough effect in the repeat runs; inconclusive = weak or mixed curves; inactive = no such curve, though single readings can be large; an effect the other way counts as inactive or inconclusive.
% is set by controls: 0 for no effect and ±100 for the full control effect.

Sequence of Cytochrome P450 2C9 (Homo sapiens) (P11712 whole entry, looked up): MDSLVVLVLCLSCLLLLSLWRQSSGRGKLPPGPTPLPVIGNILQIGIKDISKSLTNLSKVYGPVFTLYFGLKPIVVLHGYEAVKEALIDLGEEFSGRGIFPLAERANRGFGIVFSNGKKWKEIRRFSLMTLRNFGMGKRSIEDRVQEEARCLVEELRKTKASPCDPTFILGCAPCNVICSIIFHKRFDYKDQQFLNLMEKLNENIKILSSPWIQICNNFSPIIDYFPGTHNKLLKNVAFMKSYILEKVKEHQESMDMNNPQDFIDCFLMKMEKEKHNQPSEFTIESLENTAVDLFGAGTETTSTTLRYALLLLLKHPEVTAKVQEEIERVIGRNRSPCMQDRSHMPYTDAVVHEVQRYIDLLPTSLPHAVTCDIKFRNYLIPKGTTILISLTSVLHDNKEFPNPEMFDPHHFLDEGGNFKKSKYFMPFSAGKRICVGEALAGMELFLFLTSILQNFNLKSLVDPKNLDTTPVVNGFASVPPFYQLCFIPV
Sequence of Voltage-gated inwardly rectifying potassium channel KCNH2 (Homo sapiens) (Q12809 whole entry, looked up): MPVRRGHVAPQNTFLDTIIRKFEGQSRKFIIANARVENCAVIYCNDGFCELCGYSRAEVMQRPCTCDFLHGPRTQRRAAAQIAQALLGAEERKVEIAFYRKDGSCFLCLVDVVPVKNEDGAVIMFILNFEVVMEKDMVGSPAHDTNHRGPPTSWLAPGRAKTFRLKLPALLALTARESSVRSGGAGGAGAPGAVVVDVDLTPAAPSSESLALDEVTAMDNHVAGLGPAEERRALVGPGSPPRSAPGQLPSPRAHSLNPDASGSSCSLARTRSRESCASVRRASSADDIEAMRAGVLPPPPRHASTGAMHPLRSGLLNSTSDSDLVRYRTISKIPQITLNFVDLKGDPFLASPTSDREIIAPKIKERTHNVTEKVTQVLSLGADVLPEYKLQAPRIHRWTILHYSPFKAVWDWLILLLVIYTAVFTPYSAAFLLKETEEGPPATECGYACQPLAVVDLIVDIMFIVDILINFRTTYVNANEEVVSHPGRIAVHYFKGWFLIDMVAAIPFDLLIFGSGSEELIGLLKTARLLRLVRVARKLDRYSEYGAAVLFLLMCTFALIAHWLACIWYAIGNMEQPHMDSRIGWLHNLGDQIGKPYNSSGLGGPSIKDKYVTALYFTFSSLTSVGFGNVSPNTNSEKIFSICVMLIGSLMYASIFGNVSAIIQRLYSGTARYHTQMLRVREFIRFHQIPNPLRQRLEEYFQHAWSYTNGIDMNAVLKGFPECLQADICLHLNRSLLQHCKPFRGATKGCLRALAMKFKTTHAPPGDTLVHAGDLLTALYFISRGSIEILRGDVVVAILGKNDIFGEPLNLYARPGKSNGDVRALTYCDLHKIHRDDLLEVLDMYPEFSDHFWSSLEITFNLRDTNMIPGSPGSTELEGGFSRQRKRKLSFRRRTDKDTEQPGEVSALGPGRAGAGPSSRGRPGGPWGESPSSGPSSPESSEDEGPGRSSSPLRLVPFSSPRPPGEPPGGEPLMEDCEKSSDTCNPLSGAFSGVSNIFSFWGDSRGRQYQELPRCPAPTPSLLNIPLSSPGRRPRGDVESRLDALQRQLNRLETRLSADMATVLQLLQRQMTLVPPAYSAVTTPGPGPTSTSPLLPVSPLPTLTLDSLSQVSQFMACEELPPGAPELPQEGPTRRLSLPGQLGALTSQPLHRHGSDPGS
Sequence of Cytochrome P450 2C19 (Homo sapiens) (P33261 whole entry, looked up): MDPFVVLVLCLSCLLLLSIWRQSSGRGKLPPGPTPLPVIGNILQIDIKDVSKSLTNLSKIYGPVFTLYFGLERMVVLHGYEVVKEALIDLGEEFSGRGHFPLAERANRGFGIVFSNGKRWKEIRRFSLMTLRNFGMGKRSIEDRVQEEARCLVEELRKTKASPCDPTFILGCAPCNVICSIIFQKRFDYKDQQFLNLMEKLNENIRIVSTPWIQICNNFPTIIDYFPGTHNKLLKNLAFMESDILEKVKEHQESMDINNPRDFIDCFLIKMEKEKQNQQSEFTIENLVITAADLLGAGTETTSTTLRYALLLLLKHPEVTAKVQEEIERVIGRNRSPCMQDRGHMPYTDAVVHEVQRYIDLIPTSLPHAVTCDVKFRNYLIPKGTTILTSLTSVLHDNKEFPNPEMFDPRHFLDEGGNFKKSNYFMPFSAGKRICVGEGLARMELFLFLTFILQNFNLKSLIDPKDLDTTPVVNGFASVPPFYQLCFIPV
Sequence of Cytochrome P450 2D6 (Homo sapiens) (P10635 whole entry, looked up): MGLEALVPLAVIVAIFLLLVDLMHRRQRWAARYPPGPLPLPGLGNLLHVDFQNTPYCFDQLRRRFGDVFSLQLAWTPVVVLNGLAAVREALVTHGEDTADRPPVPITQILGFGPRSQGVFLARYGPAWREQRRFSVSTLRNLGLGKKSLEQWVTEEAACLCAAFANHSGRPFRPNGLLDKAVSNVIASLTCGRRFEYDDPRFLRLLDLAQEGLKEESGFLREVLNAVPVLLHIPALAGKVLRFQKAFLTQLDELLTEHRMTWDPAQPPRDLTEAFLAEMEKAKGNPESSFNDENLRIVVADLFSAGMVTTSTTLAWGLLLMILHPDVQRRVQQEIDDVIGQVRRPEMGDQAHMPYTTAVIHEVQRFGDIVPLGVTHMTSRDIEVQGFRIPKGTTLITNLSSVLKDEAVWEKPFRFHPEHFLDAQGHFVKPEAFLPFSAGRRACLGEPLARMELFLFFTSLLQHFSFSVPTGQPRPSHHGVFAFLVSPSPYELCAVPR
Sequence of Nuclear receptor subfamily 1 group I member 2 (Homo sapiens) (O75469 whole entry, looked up): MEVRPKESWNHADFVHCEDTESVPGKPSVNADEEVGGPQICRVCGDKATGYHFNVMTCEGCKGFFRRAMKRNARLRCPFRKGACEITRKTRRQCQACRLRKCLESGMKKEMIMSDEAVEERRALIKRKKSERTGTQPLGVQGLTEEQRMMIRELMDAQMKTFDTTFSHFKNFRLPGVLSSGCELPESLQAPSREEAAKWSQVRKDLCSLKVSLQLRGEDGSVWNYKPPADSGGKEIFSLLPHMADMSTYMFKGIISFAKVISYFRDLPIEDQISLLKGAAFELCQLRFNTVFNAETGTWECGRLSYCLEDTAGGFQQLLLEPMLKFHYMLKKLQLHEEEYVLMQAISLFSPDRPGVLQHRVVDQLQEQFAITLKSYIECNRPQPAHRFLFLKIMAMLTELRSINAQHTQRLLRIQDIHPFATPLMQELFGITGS
Sequence of Nuclear receptor subfamily 1 group I member 2 (Rattus norvegicus) (Q9R1A7 whole entry, looked up): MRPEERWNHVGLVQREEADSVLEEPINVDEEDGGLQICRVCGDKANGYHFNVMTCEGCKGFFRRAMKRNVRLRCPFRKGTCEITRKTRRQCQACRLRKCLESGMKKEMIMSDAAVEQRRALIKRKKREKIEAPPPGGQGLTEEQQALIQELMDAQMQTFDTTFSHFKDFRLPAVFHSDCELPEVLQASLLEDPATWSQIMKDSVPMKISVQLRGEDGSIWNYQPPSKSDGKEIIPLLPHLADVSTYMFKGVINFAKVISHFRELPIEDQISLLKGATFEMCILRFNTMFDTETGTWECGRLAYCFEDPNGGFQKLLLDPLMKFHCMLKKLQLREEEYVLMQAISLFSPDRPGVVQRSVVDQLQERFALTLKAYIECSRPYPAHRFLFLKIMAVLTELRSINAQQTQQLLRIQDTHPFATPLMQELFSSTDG

`Cc1cccc(C)c1NC(=O)CC12CCCN1CCC2`: the call in assay [1] and in assay [3] was inactive. For the same compound, the Potency entry in assay [2], in assay [4], in assay [5], in [7], in [8] and in assay [9] was “inactive” throughout. The Potency result in assay [10], in assay [11] and in assay [12] was “inactive” each time. Moreover, in assay [6], the max activation was 6.3%.

Turning to `NCCCC(N)(C(=O)O)C(F)F` (centres undefined), the compound was classed as inactive in assay [1] and in assay [3]. Further, the Potency entry in [2] and in assay [4] was “inactive” each time.

For the compound `CC1=C(C/C=C(\C)CCC[C@H](C)CCC[C@H](C)CCCC(C)C)C(=O)c2ccccc2C1=O`, the compound was called inactive in [1] and in [3]. Besides, the Potency result in assay [2], in [4], in [5], in assay [8], in assay [9] and in [13] was “inactive” each time. Further, in assay [12], the Potency result is “inactive”. Besides, the max activation in assay [6] is -2.63%. Besides, the Potency in assay [7] is 11.2 µM (active).

For the compound `CC[C@H]1OC(=O)[C@H](C)[C@@H](O[C@H]2C[C@@](C)(OC)[C@@H](O)[C@H](C)O2)[C@H](C)[C@@H](O[C@@H]2O[C@H](C)C[C@H](N(C)C)[C@H]2O)[C@](C)(OC)C[C@@H](C)C(=O)[C@H](C)[C@@H](O)[C@]1(C)O`, the result in [1] and in [3] was inactive. In addition, the Potency entry in [2], in assay [4], in [5], in [7], in assay [8] and in assay [14] was “inactive” throughout. In addition, the Potency result in assay [10] and in [13] was “inactive” in each case. The max activation in [6] was -0.482%. In [9], the Potency is 63.8 µM (active).

As for `CCCC(C)C(=O)OCC` (centres undefined), the result in [1] and in [3] was inactive. The Potency result in [2], in [4], in assay [5], in assay [14], in [9] and in [10] was “inactive” in each case. In addition, the Potency entry in assay [11], in assay [13] and in [12] was “inactive” in each case.

With `N[C@H](C(=O)O)[C@@H](O)c1ccc(O)c(O)c1`, the compound was classed as inactive in [1] and in assay [3]. The Potency result in assay [2], in assay [4], in assay [5], in [7], in assay [8] and in assay [14] was “inactive” in each case. For the same compound, the Potency entry in [9], in assay [10], in [13] and in assay [12] was “inactive” each time. Also, the max activation in [6] is -4.66%.

Turning to `C[N+]1(C)[C@@H]2CC(OC(=O)[C@H](CO)c3ccccc3)C[C@H]1[C@@H]1O[C@@H]12` (some centres undefined), the compound was called inactive in [1] and in [3]. Further, the Potency entry in [2], in assay [4], in assay [5], in assay [7], in assay [8] and in assay [14] was “inactive” in each case. Further, the Potency result in assay [9], in assay [13] and in assay [12] was “inactive” in each case. In addition, the max activation in assay [6] was -0.815%.

As for `CN1[C@@H]2CC[C@H]1CC(OC(=O)C(O)c1ccccc1)C2` (some centres undefined), the call in [1] and in [3] was inactive. The Potency result in [2], in assay [4], in assay [5], in [7], in assay [8] and in assay [14] was “inactive” each time. The Potency result in [9], in assay [10], in [13] and in [12] was “inactive” each time. The max activation in [6] was 2.11% and -0.222%.

Consider `OCCCCCO`, for which the compound was classed as inactive in [1] and in assay [3]. For the same compound, the Potency entry in assay [2], in assay [4], in assay [5], in assay [14], in assay [9] and in assay [10] was “inactive” throughout. Further, the Potency entry in assay [11], in assay [13] and in assay [12] was “inactive” in each case.
